D2 ag-1: human D2 receptor agonism in beta-arrestin assay; DiscoveRx PathHunter D2 beta-arrestin, luminescence, 90 min; 100% = 57 uM dopamine signal; 360,000 compounds, 0.084% hits; activation, % (test concentration not listed); P14416; AID 624465; in the data active = activation above about 40%; inconclusive = between about 15% and that limit
Target sequence (P14416 whole entry, looked up): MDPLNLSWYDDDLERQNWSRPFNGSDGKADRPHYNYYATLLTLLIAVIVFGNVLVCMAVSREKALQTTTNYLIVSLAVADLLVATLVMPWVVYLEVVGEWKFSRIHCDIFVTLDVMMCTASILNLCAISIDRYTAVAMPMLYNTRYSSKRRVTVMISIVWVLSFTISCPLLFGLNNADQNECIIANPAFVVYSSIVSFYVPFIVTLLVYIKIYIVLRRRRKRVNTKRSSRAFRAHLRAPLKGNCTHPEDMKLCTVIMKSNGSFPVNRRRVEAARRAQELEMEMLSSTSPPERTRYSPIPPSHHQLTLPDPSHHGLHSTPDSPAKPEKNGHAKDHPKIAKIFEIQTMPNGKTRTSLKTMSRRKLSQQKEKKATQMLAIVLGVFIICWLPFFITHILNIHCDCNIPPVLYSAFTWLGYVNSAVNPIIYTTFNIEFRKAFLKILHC
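DiscoveRx PathHunter D2 beta-arrestin cells (2,100/well) attached overnight, then compound-stimulated 90 min at 37 C in HBSS/10 mM HEPES/0.1% Tween-20 buffer; beta-galactosidase complementation read by luminescence after 1 h at ambient temperature. Dopamine 57 uM final (EC100) as control.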
D2 PAM-1: positively modulates the human D2 dopamine receptor allosterically; HEK293 T-REx D2, calcium flux, EC20 dopamine potentiation; potentiation, % at 10 µM; AID 485347; 340,000 compounds, 0.34% hits;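 active = potentiation over 3 SD above the plate norm, cut at about 30% in these data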
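Tetracycline-induced Hek293 Trex D2 cells, force-coupled to calcium, loaded with no-wash calcium dye. Compound added with 180 s kinetic read for agonism, then EC20 dopamine and a further 180 s read for potentiation.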
D2 PAM-2: human D2 receptor positive allosteric modulation. P14416. potentiation, % (no concentration beside the values). DiscoveRx D2 beta-arrestin cells, luminescence, 90 min; 100% = 57 uM dopamine signal. 360,000 compounds, 0.23% hits; in the data active = potentiation above about 50%; inconclusive = mostly about 30% to 49%
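PathHunter D2 cells, attached overnight at 37 deg C, received compound in DMSO plus dopamine at EC20 (50 nM final) for 90 min at 37 deg C. Beta-arrestin recruitment was read as luminescence after 1 h with detection reagent at ambient temperature.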
D2 ag-2: agonists of human D2 dopamine receptor. P14416. HEK293 T-REx D2 cells, calcium flux agonist mode. activation, % at 2 µM. 340,000 compounds, 0.53% hits. AID 485358;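 active = activation over 3 SD above normal in the single-dose calcium agonist read, cut at about 30% in these data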
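Calcium-flux readout, 1 cycle/sec over 180 s following compound pin transfer, in inducible HEK293 Trex D2 cells (force-coupled); dopamine controls included. Positive calcium responses during this window marked compounds as potential agonists.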
D2 antagonist: antagonizes the human D2 dopamine receptor | P14416 | HEK293 TREx D2 cells, calcium flux, dopamine EC80 | inhibition, % at 10 µM | 340,000 compounds, 2% hits; in the data active = inhibition above about 30%; inactive = below that, where a call was filed
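Read-out: kinetic calcium fluorescence (1 cycle/s) in inducible HEK293 T-REx D2 cells after an EC80 dopamine addition that followed 180 s compound preincubation. Loss of the dopamine response indicates antagonism.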
D3 ag: confirmation of human D3 dopamine receptor agonists, beta-arrestin; Potency, µM (highest dose often 76.9 µM), hits mostly activators; DiscoveRx D3 beta-arrestin cells, luminescence, 90 min; AID 720506; shares compounds with D2 ag-2; 2,300 compounds, 4% hits; note: nearly all actives have a fitted effect of over 70% in size
D2 ag-3: activates human D2 dopamine receptor in D3 counterscreen | shares compounds with D2 ag-2 | Potency, µM (doses to about 76.9 µM), usual class: activators | 2,300 compounds, 5.9% hits | AID 720507 | DiscoveRx PathHunter D2 beta-arrestin, luminescence, 90 min; response scale: percent relative to full dopamine signal; note: nearly all actives have a fitted effect of over 70% in size
Large screens that a line does not name were inactive (follow-up assays come after a bar, where shown); ! = not confirmed by another sample. In the library only some 2.4% were active in any assay of this set; here they are far more common. Unless noted, calls come from the whole dose curve; as a rule, active = well fitted activation curve with a large enough effect; inconclusive = small, poorly fitted or top-dose-only effect; inactive = flat fitted curve, though single readings scatter.

COc1ccc([C@@H](NC(=O)OC(C)(C)C)C(=O)OC(C)(C)C)cc1	none
O=c1c2cnn(-c3ccc(F)cc3)c2ncn1Cc1ccccc1Cl	none (no result: D2 ag-1, D2 PAM-2, D2 antagonist)
Cn1c(O)c(/C=C2\C=Nc3ccccc32)sc1=Nc1ccc(C(=O)O)cc1	none
COc1ccc2nc(NC(=O)Nc3ccccc3)sc2c1	none
CCOC(=O)C1CCN(CC(=O)Nc2c(C(=O)OC)[nH]c3cccc(C)c23)CC1	none | D3 ag inactive | D2 ag-3 inactive
COc1ccc(NC(=O)CSCC(=O)Nc2ccc(S(=O)(=O)N3CCOCC3)cc2)cc1	none | D3 ag inactive | D2 ag-3 inactive
Cc1cc(N2CCOCC2)nc(N)n1	D2 ag-2 41.0 | D3 ag inactive | D2 ag-3 inactive
CC(=O)c1c(C)[nH]c(C(=O)OCC(=O)Nc2nnc(-c3ccccc3)o2)c1C	D2 antagonist 34.9 | D3 ag inactive | D2 ag-3 inactive
O=C1CC(C(=O)Nc2ccccc2)N=C(N2CCCCC2)N1 (centres undefined)	none
CCN1CCN(CCn2c(=S)[nH]c3ccccc3c2=O)CC1	none
O=[N+]([O-])c1ccc(/C=C/C2=NN(c3ccccc3)C(c3ccco3)C2)cc1 (centres undefined)	D2 ag-2 51 | D3 ag inactive | D2 ag-3 inactive
CCOC(=O)c1c(C)n(C)c2ccc(OCC(O)CNCCc3ccccc3)cc12 (centres undefined)	D2 antagonist 31 | D3 ag inactive | D2 ag-3 inactive
C=CCn1c(COc2ccc(Cl)cc2)nnc1SCC(=O)Nc1ccc(S(N)(=O)=O)cc1	D2 ag-2 59.0 | D3 ag inactive | D2 ag-3 inactive
O=C(NCCS(=O)(=O)N1CCN(c2ccccc2)CC1)c1ccccc1F	none | D3 ag inactive | D2 ag-3 inactive
CCOC(=O)N1CCc2[nH]c3ccc(C)cc3c2C1	none | D3 ag inactive | D2 ag-3 inactive
CN(C)c1ccc(C#Cc2ccc3cc(CCO)oc(=O)c3c2)cc1	none | D3 ag inactive | D2 ag-3 inactive
Cc1nc2ccccn2c(=O)c1NC(=O)c1ccc(C(F)(F)F)cc1	none (no result: D2 ag-1, D2 PAM-2, D2 antagonist)
O=C(O)/C(=C\c1cccc(O)c1)c1ccc(S(=O)(=O)N2CCCC2)s1	D2 antagonist 42 | D3 ag inactive | D2 ag-3 inactive
COc1cc(OC)c2cc(C(=O)N/N=C/c3cccc(OC)c3O)[nH]c2c1	none
CC(C)OCC(O)CS(=O)(=O)Cc1ccccc1 (centres undefined)	D2 ag-2 58 | D3 ag inactive | D2 ag-3 inactive
OC(CNCCc1ccccc1)COc1ccc(OCC(O)CNCCc2ccccc2)cc1 (centres undefined)	none (no result: D2 PAM-1, D2 ag-2, D2 antagonist) | D3 ag inactive | D2 ag-3 inactive
Cc1cc(=O)oc2cc(OCC(O)CN3CCc4ccccc4C3)ccc12 (centres undefined)	none (no result: D2 PAM-1, D2 ag-2, D2 antagonist) | D3 ag inactive | D2 ag-3 inactive
COc1ccc(-c2ccc(SCC(=O)N3CCCC3)nn2)cc1OC	none | D3 ag inactive | D2 ag-3 inactive
CCOc1ccccc1OCCN1CCCC1	none
CC1CCC(C(C)C)C(OC(=O)COC(=O)c2ccc(=O)[nH]c2)C1 (centres undefined)	none
CC1(C)CC(=O)c2cc(-c3nc(-c4ccc(F)cc4)cs3)c(=O)[nH]c2C1	none (no result: D2 ag-1, D2 PAM-2, D2 antagonist)
Cc1ccc(Cn2c(CNC(=O)c3ccc(Cl)c([N+](=O)[O-])c3)nc3cccnc32)cc1	none (no result: D2 ag-1, D2 PAM-2, D2 antagonist)
Cc1ccc(NC2=NCC(=O)N2Cc2cccs2)cc1C	none (no result: D2 PAM-1, D2 ag-2, D2 antagonist) | D3 ag inactive | D2 ag-3 inactive
Cc1nc(NC(=O)CN2CCCCC2)sc1C(=O)N(C)C	none
COC(=O)CCN(C(=O)C1C2CC3CC(C2)CC1C3)c1ccccn1 (centres undefined)	D2 ag-1 inconclusive, D2 ag-2 41 | D3 ag inactive | D2 ag-3 inconclusive
COc1ccc(/C=C/C(=O)NC(=S)NN2CCCCC2c2cccnc2)cc1OC (centres undefined)	D2 ag-2 49 | D3 ag inactive | D2 ag-3 inactive
COc1ccc(CN2CCN(C(=O)c3ccco3)CC2)cc1OC	D2 ag-1 84, D2 PAM-2 inconclusive, D2 ag-2 86, D2 antagonist 60 | D3 ag inconclusive | D2 ag-3 16µM
OCC[C@H]1C[C@H](O)[C@@H](O)[C@@]2(OCCCc3ccccc32)O1	none | D3 ag inactive | D2 ag-3 inactive
CCCN(CCC)CCCNC(=S)Nc1ccc2nc(N3CCN(CC)CC3)cc(C)c2c1	none | D3 ag inactive | D2 ag-3 inactive
CCC(=O)Nc1ccc(C(=O)n2nc(C)cc2C)cc1	none
Cc1ccc2c(c1)C(c1ccc(F)cc1)N(C(=O)COc1ccc(Cl)cc1Cl)CC(=O)N2 (centres undefined)	none (no result: D2 ag-1, D2 PAM-2, D2 antagonist)
Cc1cc(=O)n2nc(N3CCC(C(=O)NCc4ccco4)CC3)sc2n1	none
CN(C)CCNC(=O)C12CC3(C)CC(C)(CC(C)(C3)C1)C2	none | D3 ag inactive | D2 ag-3 inactive
O=C(COc1ccccc1)NCCS(=O)(=O)N1CCN(c2ccccc2)CC1	D2 ag-1 inconclusive, D2 antagonist 77.4 | D3 ag inactive | D2 ag-3 inconclusive
CC(CCCCCCCCC(=O)O)N(CCO)C(=O)OC(C)(C)C (centres undefined)	none | D3 ag inactive | D2 ag-3 inactive
CC(C)C[C@@H](CO)N1CCN(Cc2ccccc2)CCC1=O	none (no result: D2 ag-2, D2 antagonist)
CC(C)n1ncc2c(C(=O)N3CCN(Cc4ccc(Br)s4)CC3)cc(C3CC3)nc21	D2 ag-1 inconclusive, D2 ag-2 64.4, D2 antagonist 70.3 | D3 ag inactive | D2 ag-3 inconclusive
CCc1nc(SC)ncc1C(=O)N1CCN(c2cc(C)ccc2C)CC1	none (no result: D2 ag-1, D2 PAM-2, D2 ag-2, D2 antagonist)
O=C(NCCCN1CCN(c2ccccc2)CC1)c1nnc(Cc2c(F)cccc2Cl)o1	none (no result: D2 ag-1, D2 PAM-2, D2 ag-2, D2 antagonist)
O=C1CC(c2ccc3c(c2)OCO3)c2cc3c(cc2N1)OCO3 (centres undefined)	none
O=C(CN1CCN(c2ccccc2)CC1)N1CCN(c2ccccc2)CC1	D2 ag-2 47 | D3 ag inconclusive | D2 ag-3 inactive
COc1ccc(Cl)cc1NC(=O)c1nn(-c2ccc(C)cc2)c(=O)n(C)c1=O	none (no result: D2 ag-1, D2 PAM-2, D2 antagonist)
O=C(Nc1ccc(F)cc1)C1CC2CCC1C2 (centres undefined)	none (no result: D2 PAM-1, D2 ag-2, D2 antagonist) | D3 ag inactive | D2 ag-3 inactive
